Inconclusive results are not listed. A call without a number means that no potency is given here. The source made the active and inactive calls. Calls come from the whole dose curve.
experiment: p53 small molecule agonists, cell-based qHTS assay with rat liver microsomes (AID 1963578); settings: HCT-116 p53RE-bla, beta-lactamase ratio, 16 h; series mostly up to 66 µM
Summary of the method: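 Read-out is beta-lactamase reporter fluorescence (LiveBLAzer, 2 h, room temperature, dark) in p53RE-bla cells treated 16 h at 37 C with compound, rat liver microsomes and NADPH, both 0.5 mg/mL final.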

Question: With `CCCCCCCCCCCCCCBr` as the compound, how does the Potency read?
Answer: inactive

Question: Which Potency does the source give for `Cc1ccc2c(c1)c1c3n2CCNC3CCC1` (stereo not given) here?
Answer: inactive

Question: For `O=C(O)CCCC[P+](c1ccccc1)(c1ccccc1)c1ccccc1`, which Potency is on record?
Answer: inactive

Question: For `CC(C)C1OCCN1CCOC(=O)NCCCCCCNC(=O)OCCN1CCOC1C(C)C` (stereo not given), which Potency is on record?
Answer: inactive

Question: Which Potency does the source give for `CCCCCCCCSCc1cc(C)c(O)c(CSCCCCCCCC)c1` here?
Answer: inactive

Question: Which Potency does the source give for `O=C(c1ccc(O)cc1)c1ccc(Cl)cc1` here?
Answer: inactive

Question: Which Potency does the source give for `CC(=O)Oc1cc(C(C)C)c(OCCN(C)C)cc1C` here?
Answer: inactive

Question: Which Potency does the source give for `CN(C)CCCOC1(Cc2ccccc2)CCCCCC1` here?
Answer: inactive

Question: With `CC(C(=O)O)c1ccc(CC2CCCC2=O)cc1` (stereo not given) as the compound, how does the Potency read?
Answer: inactive

Question: With `Nc1ccc(S(=O)(=O)Nc2ccnn2-c2ccccc2)cc1` as the compound, how does the activation read?
Answer: 0.115% [at 13.6 µM] (inactive)

Question: With `CC(C)Cn1cnc2c(N)nc3ccccc3c21` as the compound, how does the activation read?
Answer: -0.62% [at 13.6 µM] (inactive)

Question: For `Oc1cccc2[nH]ccc12`, which Potency is on record?
Answer: inactive

Question: With `C/C=C\C/C=C/CCCCCCCCOC(C)=O` as the compound, how does the Potency read?
Answer: inactive

Question: For `CC(C)OCC1CO1` (stereo not given), which Potency is on record?
Answer: inactive

Question: With `CCOC(=O)N1CCC(Nc2ccc(Cl)cc2N)CC1` as the compound, how does the Potency read?
Answer: inactive

Question: For `CC(C)(O)c1ccc(CNC(=O)c2cccnc2Oc2ccc(F)cc2)cc1`, which Potency is on record?
Answer: inactive

Question: Which Potency does the source give for `NCC1CCC(C(=O)Oc2ccc(CCC(=O)O)cc2)CC1` (stereo not given) here?
Answer: inactive

Question: Which Potency does the source give for `O=C(CCCl)NCc1ccccc1` here?
Answer: inactive

Question: For `CCCC(=O)c1cc(O)c(O)cc1O`, which Potency is on record?
Answer: inactive

Question: With `CCN1CCCC1CNC(=O)c1cc(S(=O)(=O)CC)c(N)cc1OC` (stereo not given) as the compound, how does the Potency read?
Answer: inactive

Question: For `O=C(CCOCCOCCOCCOCCC(=O)Nc1c(I)cc(I)c(C(=O)O)c1I)Nc1c(I)cc(I)c(C(=O)O)c1I`, which Potency is on record?
Answer: inactive

Question: With `CC(C)C(=O)Nc1cccc(C(F)(F)F)c1` as the compound, how does the Potency read?
Answer: inactive

Question: Which Potency does the source give for `Clc1ccnc(Cl)n1` here?
Answer: inactive

experiment: p53 small molecule agonists, cell-based qHTS assay with rat liver microsomes: qHTS cell viability counter screen (AID 1963580); settings: p53RE-bla HCT-116 + rat microsomes, ATP viability, 16 h; series mostly up to 66 µM; note: nearly all actives have a fitted effect of over 45% in size
Summary of the method: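 Cytotoxicity counter screen: intracellular ATP measured by CellTiter-Glo luminescence in the same wells as the beta-lactamase reporter read, on HCT-116 p53RE-bla cells exposed 16 h at 37 C to compounds with rat liver microsomes and NADPH, each 0.5 mg/mL final.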

Question: For `O=S(=O)(O)c1ccc(N=Nc2c(O)ccc3ccccc23)cc1`, which Potency is on record?
Answer: inactive

Question: For `O=C(NS(=O)(=O)/C=C/c1ccccc1)c1ccc(F)cc1Cl`, which Potency is on record?
Answer: inactive

Question: Which Potency does the source give for `Nc1c(N=Nc2ccc(-c3ccc(N=Nc4cc(S(=O)(=O)O)c5ccccc5c4N)cc3)cc2)cc(S(=O)(=O)O)c2ccccc12` here?
Answer: inactive

Question: With `CCCCCCCCCCCCCCNCCO` as the compound, how does the Potency read?
Answer: inactive

Question: With `O=C1OC(O)C(C(Cl)Cl)=C1Cl` (stereo not given) as the compound, how does the Potency read?
Answer: inactive

Question: Which Potency does the source give for `Cc1cc2c(s1)Nc1ccccc1N=C2N1CCN(C)CC1` here?
Answer: inactive

Question: Which Potency does the source give for `C=CC(=O)OCCOCCOC(=O)C=C` here?
Answer: inactive

Question: For `FC(F)(F)C(F)(F)C(F)(F)C(F)(F)C(F)(F)C(F)(F)C(F)(F)C(F)(F)Br`, which Potency is on record?
Answer: inactive

Question: For `C=CC(=O)OCCOCC(CC)(COCCOC(=O)C=C)COCCOC(=O)C=C`, which Potency is on record?
Answer: inactive

Question: For `C[C@H]1O[C@H](O[C@H]2[C@H](O)[C@@H](O)[C@@H](O[C@H]3[C@H](O)[C@@H](O)[C@H](O)O[C@@H]3CO)O[C@@H]2CO)[C@H](O)[C@@H](O)[C@@H]1N[C@H]1C=C(CO)[C@@H](O)[C@H](O)[C@H]1O`, which Potency is on record?
Answer: inactive

Question: For `CCCCCCCCCCCCCCBr`, which Potency is on record?
Answer: inactive

Question: Which Potency does the source give for `Cc1ccc2c(c1)c1c3n2CCNC3CCC1` (stereo not given) here?
Answer: inactive

Question: With `CC(C)C1OCCN1CCOC(=O)NCCCCCCNC(=O)OCCN1CCOC1C(C)C` (stereo not given) as the compound, how does the Potency read?
Answer: inactive

Question: For `CC(=O)Oc1cc(C(C)C)c(OCCN(C)C)cc1C`, which Potency is on record?
Answer: inactive

Question: With `CN(C)CCCOC1(Cc2ccccc2)CCCCCC1` as the compound, how does the Potency read?
Answer: inactive

Question: Which activity change, negative = cytotoxicity does the source give for `CC(C)Cn1cnc2c(N)nc3ccccc3c21` here?
Answer: -0.545% [at 13.5 µM] (inactive)

Question: For `CC(C)OCC1CO1` (stereo not given), which Potency is on record?
Answer: inactive

Question: Which Potency does the source give for `O=C(CCCl)NCc1ccccc1` here?
Answer: inactive

Question: With `CCCC(=O)c1cc(O)c(O)cc1O` as the compound, how does the Potency read?
Answer: inactive

Question: Which Potency does the source give for `CCN1CCCC1CNC(=O)c1cc(S(=O)(=O)CC)c(N)cc1OC` (stereo not given) here?
Answer: inactive

Question: For `O=C(CCOCCOCCOCCOCCC(=O)Nc1c(I)cc(I)c(C(=O)O)c1I)Nc1c(I)cc(I)c(C(=O)O)c1I`, which Potency is on record?
Answer: inactive

Question: With `CC(C)C(=O)Nc1cccc(C(F)(F)F)c1` as the compound, how does the Potency read?
Answer: inactive

— PubChem BioAssay (Tox21)
